# According to PubChem BioAssay (NCI):
# The panel holds about 79,000 compounds, 15% with a hit somewhere; the sample as a whole holds those more often. Unmarked numbers belong to inactive results. Calls of active or inactive are those of the source. No stated cut-off is given here; in the data, active means growth inhibition above about 70%; inactive means the rest.
# Experiments:
# [1] = NCI Yeast Anticancer Drug Screen. Data for the rad50 strain (AID 155);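 further: 0% = growth of vehicle-only cultures of the same strain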; conditions: S. cerevisiae rad50 strain growth inhibition, active compounds read high
# In short: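 A DNA repair-deficient yeast mutant serves as the test organism; compound-induced growth inhibition is calculated against vehicle-treated cells.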
# [2] = NCI Yeast Anticancer Drug Screen. Data for the mec2-1 strain (AID 157); conditions: S. cerevisiae mec2-1 strain, active compounds read high
# In short: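 Using mec2-1 yeast: add compound, measure growth, express inhibition versus vehicle-treated cultures.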
# [3] = NCI Yeast Anticancer Drug Screen. Data for the sgs1 mgt1 strain (AID 161);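 further: 0% = growth of cultures given vehicle only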; conditions: S. cerevisiae sgs1 mgt1 strain, active compounds read high
# In short: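 Percent growth inhibition was derived by comparing compound-exposed mutant yeast with vehicle-exposed cultures. The strain carries alterations in DNA damage repair.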
# [4] = NCI Yeast Anticancer Drug Screen. Data for the cln2 rad14 strain (AID 165);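 further: 0% = growth equal to vehicle treated cultures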; conditions: S. cerevisiae cln2 rad14 strain, active compounds read high
# In short: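 Yeast strain cln2 rad14, bearing defects in cell cycle control and DNA repair, serves as the test system; values reflect growth inhibition compared with vehicle.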
# [5] = NCI Yeast Anticancer Drug Screen. Data for the bub3 strain (AID 167); conditions: S. cerevisiae bub3 mutant strain, active compounds read high
# In short: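 Inhibition values come from growth of compound-treated mutant yeast normalised to vehicle-treated controls.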
# [6] = NCI Yeast Anticancer Drug Screen. Data for the mlh1 rad18 strain (AID 175); conditions: S. cerevisiae mlh1 rad18 strain growth inhibition, active compounds read high
# In short: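 Steps: expose repair-defective yeast to compound; measure growth; express inhibition against vehicle-treated controls.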
# [7] = at 5.0 µM (retest, dose inferred, filed as 0.5)
# [8] = at 50.0 µM (retest, dose inferred, filed as 5.0)
SMILES,"growth inhibition [1, 7]","growth inhibition [1, 8]",growth inhibition ([1]; at 50.0 µM),"growth inhibition [2, 7]","growth inhibition [2, 8]",growth inhibition ([2]; at 50.0 µM),"growth inhibition [3, 7]","growth inhibition [3, 8]",growth inhibition ([3]; at 50.0 µM),"growth inhibition [4, 7]","growth inhibition [4, 8]",growth inhibition ([4]; at 50.0 µM),"growth inhibition [5, 7]","growth inhibition [5, 8]",growth inhibition ([5]; at 50.0 µM),"growth inhibition [6, 7]","growth inhibition [6, 8]",growth inhibition ([6]; at 50.0 µM)
C=C1C(=O)C23OC2C1CCC(=O)C1(C)CC[C@H](OC(C)=O)C(C)(C)[C@H]1CC3O (some centres not stated),86% (active),79% (active),99.2% (active),92% (active),31%,100% (active),92% (active),42%,99.5% (active),71% (active),16%,99.2% (active),92% (active),27%,99.2% (active),92% (active),38%,99% (active)
CCN(CC)CCCOC(=O)C(c1ccccc1)C1CCCCC1 (configuration not stated),4%,63%,88.5% (active),11%,71% (active),67.5%,22%,94% (active),90.7% (active),13%,41%,88.5% (active),16%,83% (active),94.1% (active),41%,97% (active),98% (active)
CN(C)C(=S)/N=c1\ss/c(=N\C(=S)N(C)C)n1Cc1ccco1,-2%,2%,12.2%,-2%,0%,-10.7%,-2%,4%,-2.7%,-4%,3%,9.1%,0%,-1%,-3.05%,-1%,2%,-3.15%
c1ccc(CC(Nc2cccnc2)c2ccccc2)cc1 (configuration not stated),6%,56%,74.5% (active),-13%,24%,22.6%,-2%,74% (active),74.1% (active),-1%,28%,21.9%,24%,40%,56.1%,1%,60%,75.3% (active)
CC1(C)OC(=O)C(=NNc2ccccc2[N+](=O)[O-])C(=O)O1,5%,4%,-6.9%,2%,19%,5.75%,2%,16%,1.25%,-2%,12%,29.4%,3%,21%,21.5%,2%,7%,18.1%
CCCCCCCCCCCCNC(=O)C[n+]1cccc(C(=O)Nc2ccccc2)c1,99% (active),97% (active),98.8% (active),100% (active),99% (active),98.8% (active),99% (active),98% (active),99.5% (active),99% (active),98% (active),98.6% (active),99% (active),98% (active),98.2% (active),99% (active),98% (active),98.2% (active)
CCCCCCC[CH2][Sn]([CH2]CCCCCCC)([O]c1cccc2cccnc12)[O]c1cccc2cccnc12,21%,21%,89.7% (active),18%,18%,87.7% (active),14%,14%,89.7% (active),9%,9%,85.4% (active),4%,4%,90.1% (active),10%,10%,86.3% (active)
CCOC(=O)c1c(C)n(C)c2c1nnc1ccccc12,16%,85% (active),64.7%,15%,79% (active),51.1%,19%,82% (active),59%,12%,69%,55.2%,1%,73% (active),46%,7%,83% (active),57.1%
Nc1ccc2c(c1)NCCN2,42%,76% (active),84% (active),5%,17%,32.1%,4%,20%,23.5%,3%,6%,21.4%,1%,18%,18.2%,7%,31%,53.4%
